KB-3-1 cytotox = kills parental KB-3-1 adenocarcinoma cells. Potency, µM (highest dose often 46.1 µM), hits mostly cytotoxic. actives 1.4% (n = 400,000). KB-3-1 viability, CellTiter-Glo ATP luminescence, 72 h. AID 1347075; also: nearly all actives have a fitted effect of over 60% in size
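Multi-concentration cytotoxicity screen in KB-3-1 cells grown in DMEM lacking phenol red with 10% FBS. After 72 h at 37 °C with compound, ATP-dependent luminescence was recorded.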
KB-V1 MDR tox = kills drug-selected multidrug resistant KB-V1 cells | KB-V1 MDR cells viability, CellTiter-Glo, 72 h | Potency, µM (top dose mostly 46.1 µM), actives largely listed as cytotoxic | actives 3.4% (n = 400,000); also: nearly all actives have a fitted effect of over 60% in size
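Potencies derive from concentration-effect curves fitted to normalized luminescence (CellTiter-Glo) of KB-V1 cells treated for 72 h at 37 degrees C in phenol-red-free DMEM containing 10% FBS.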
HT1080NT lethal = kills 2HG-producing HT-1080-NT fibrosarcoma cells. actives 1.6% (n = 360,000). HT-1080-NT fibrosarcoma viability, CellTiter-Glo ATP luminescence, 48 h. Potency, µM (series often up to 46.1 µM), for inactives: at the top dose activity, negative = less viability, hits mostly cytotoxic;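 also: NT is the 2HG producing partner of a matched IDH1 knockdown line; 0% = DMSO-treated cells and -100% = media-only wells without cells; nearly all actives have a fitted effect of over 55% in size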
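Compounds were tested in concentration-response format on HT-1080-NT cells for 48 hours at 37 degrees C. Cell viability came from CellTiter-Glo luminescence; curves were classified by r2, response magnitude and activity.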
HT1080 IDH1KD tx = toxicity to HT-1080 IDH1 knockdown cells (counter line) | HT-1080 IDH1 knockdown viability, ATP luminescence, 48 h | Potency, µM (doses to about 46.1 µM), for the others: at the top dose activity, negative = toxicity, usual class: cytotoxic | actives 2% (n = 360,000);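 also: 0% = DMSO wells and -100% = cell-free medium wells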
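After a 2 h attachment period, IDH1KD HT-1080 cells took pin-transferred compound for 48 h at 37 °C; ATP-based luminescence after 10 min room-temperature reagent incubation reported viability.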
* marks the source's active call; other numbers are inactive results. The list is not random: actives were taken first. Their share in the collection is about 5.7%. Calls follow the shape of the dose curve; as a rule, active = well fitted curve in the direction sought with a large enough effect; inconclusive = small, poorly fitted or top-dose-only effect, or another doubt; inactive = no such curve, though single readings can be large; an effect the other way counts as inactive or inconclusive. Unless noted, % is scaled to controls: 0 for no effect and ±100 for the full control effect; potency is read from the fitted curve at half-maximal effect.

For CCO[C@@H]1c2c(ccc3ccc(=O)oc23)OC(C)(C)[C@@H]1O the results were KB-3-1 cytotox inactive, KB-V1 MDR tox inactive, HT1080NT lethal -1% and HT1080 IDH1KD tx 3%.
Screening Cc1cc(C)c2nc(N3CCC(C(=O)NCC4CCCO4)CC3)sc2c1 (stereo not drawn) returned KB-3-1 cytotox inactive, KB-V1 MDR tox inconclusive, HT1080NT lethal 16% and HT1080 IDH1KD tx -4%.
CCSC(N)=Nc1ccc(C(F)(F)F)cc1 was read as HT1080NT lethal 22% and HT1080 IDH1KD tx 18%.
Screening CCNC(=O)CN(CCc1ccccc1)S(=O)(=O)c1ccc(OC)cc1 returned KB-3-1 cytotox inactive, KB-V1 MDR tox 21µM*, HT1080NT lethal -6% and HT1080 IDH1KD tx 10%.
For CNc1nc2cc([N+](=O)[O-])c([N+](=O)[O-])cc2nc1NC the results were KB-3-1 cytotox 8.2µM*, KB-V1 MDR tox inactive, HT1080NT lethal 3.3µM* and HT1080 IDH1KD tx 3.3µM*.
Screening CC1=C/C(=N\OS(=O)(=O)c2ccccc2)C(C)=CC1=O returned KB-3-1 cytotox 13µM*, KB-V1 MDR tox 5.8µM*, HT1080NT lethal 4.6µM* and HT1080 IDH1KD tx 9.2µM*.
Screening Cc1[nH]n2c(=O)cc(-c3ccc([N+](=O)[O-])cc3)nc2c1-c1ccccc1 returned KB-3-1 cytotox inconclusive, KB-V1 MDR tox inactive, HT1080NT lethal 16µM* and HT1080 IDH1KD tx 16µM*.
Screening COCC(=O)N(CCc1ccc(OC)cc1)Cc1nc2ccccc2c(=O)[nH]1 returned KB-3-1 cytotox inactive, KB-V1 MDR tox inactive, HT1080NT lethal -1% and HT1080 IDH1KD tx -1%.
For CCCN1C/C(=C/c2ccc3c(c2)OCO3)C(=O)/C(=C/c2ccc3c(c2)OCO3)C1 the results were KB-3-1 cytotox 23µM*, KB-V1 MDR tox inconclusive, HT1080NT lethal inconclusive and HT1080 IDH1KD tx inconclusive.
Screening CC(C)n1cc(CN2CCC(C(=O)Nc3cccc(-c4cccc(Cl)c4)c3)CC2)cn1 returned KB-3-1 cytotox inconclusive, KB-V1 MDR tox inconclusive, HT1080NT lethal 18µM* and HT1080 IDH1KD tx inconclusive.
Screening CCn1cc(C(=O)N2CCN(c3ccc(OC)cc3)CC2)c2cc(OC)c(OC)cc2c1=O returned KB-3-1 cytotox inactive, KB-V1 MDR tox inconclusive, HT1080NT lethal 0% and HT1080 IDH1KD tx 5%.
`COc1cccc(N=c2oc3ccc(OC)cc3cc2-c2nc3ccccc3[nH]2)c1` gave KB-3-1 cytotox inactive, KB-V1 MDR tox inactive, HT1080NT lethal -21% and HT1080 IDH1KD tx inconclusive.
CCOc1ccc(S(=O)(=O)N2CCc3cc(OC)c(OC)cc3C2)cc1 was read as KB-3-1 cytotox inactive, KB-V1 MDR tox 2.3µM*, HT1080NT lethal 7% and HT1080 IDH1KD tx 17%.
For COc1ccc(S(=O)(=O)Cc2ccc(C(=O)N3CCN(c4cccc(C)c4)C(C)C3)o2)cc1 (stereo not drawn) the results were KB-3-1 cytotox 3.3µM*, KB-V1 MDR tox inactive, HT1080NT lethal 2.6µM* and HT1080 IDH1KD tx 12µM*.
Screening COc1ccc(CCNC(=O)C2COc3ccccc3C2)cc1OC (stereo not drawn) returned KB-3-1 cytotox inactive and KB-V1 MDR tox inactive.
CCC1CCCCN1S(=O)(=O)c1ccc(NC(=O)c2nc(S(C)(=O)=O)ncc2Cl)cc1 (stereo not drawn) was read as KB-3-1 cytotox inconclusive, KB-V1 MDR tox inconclusive, HT1080NT lethal 4.6µM* and HT1080 IDH1KD tx 3.3µM*.
For Cc1cccc(C)c1NC(=O)COC(=O)C1Cc2ccccc2CN1C(=O)c1ccccc1 (stereo not drawn) the results were KB-3-1 cytotox inactive, KB-V1 MDR tox 8.2µM*, HT1080NT lethal -1% and HT1080 IDH1KD tx 10%.
For CC(C)C1C(=O)N(Cc2cn(CCC3OCCCO3)nn2)CCS(=O)(=O)N1Cc1ccc(-c2ccc(Cl)cc2)cc1 (stereo not drawn) the results were KB-3-1 cytotox inactive, KB-V1 MDR tox inactive, HT1080NT lethal 6% and HT1080 IDH1KD tx 8%.
COC(=O)c1ccc(OCC2c3cc(OC)c(OC)cc3CCN2C(=O)c2ccc(F)cc2)cc1 (stereo not drawn) was read as KB-3-1 cytotox inactive and KB-V1 MDR tox inconclusive.
Screening Cc1cccc(-c2noc(-c3ccc(Cl)cc3[N+](=O)[O-])n2)c1 returned KB-3-1 cytotox inactive, KB-V1 MDR tox inconclusive, HT1080NT lethal 0% and HT1080 IDH1KD tx -2%.
For Cc1ccccc1N1CCN(c2ncnc3c2cnn3Cc2ccc(Cl)cc2)CC1 the results were KB-3-1 cytotox 18µM*, KB-V1 MDR tox inconclusive, HT1080NT lethal -5% and HT1080 IDH1KD tx -12%.
For CSc1ccc(/C=N\Nc2nncn2N)cc1 the results were KB-3-1 cytotox inactive, KB-V1 MDR tox inactive, HT1080NT lethal inconclusive and HT1080 IDH1KD tx 21µM*.
`Cc1c(C(=O)Nc2ccncc2)sc2nc(-c3ccccc3)cn12` gave KB-3-1 cytotox inactive, KB-V1 MDR tox inactive, HT1080NT lethal 2% and HT1080 IDH1KD tx -6%.
For Oc1cc2cc(-c3csc(-c4ccc(F)cc4)n3)ccc2[nH]1 the results were KB-3-1 cytotox inactive and KB-V1 MDR tox inactive.
Screening O=C(NCc1ccc(Cl)cc1Cl)C1CCN(S(=O)(=O)c2ccc3c(c2)OCCCO3)CC1 returned KB-3-1 cytotox inconclusive, KB-V1 MDR tox 3.3µM*, HT1080NT lethal 0% and HT1080 IDH1KD tx -21%.
O=C(NNC(=O)c1ccccn1)c1ccc(OC(F)F)cc1 was read as KB-3-1 cytotox inconclusive, KB-V1 MDR tox inconclusive, HT1080NT lethal inconclusive and HT1080 IDH1KD tx 21µM*.
`C#CCN(C[C@@H]1[C@@H](OC(=O)NCc2ccc(OC)c(OC)c2)[C@@H](OC(=O)NCc2ccc(OC)c(OC)c2)Cn2c(=O)ccc(=O)n21)S(=O)(=O)c1ccc(C)cc1` gave KB-3-1 cytotox inconclusive, KB-V1 MDR tox inactive, HT1080NT lethal 9.2µM* and HT1080 IDH1KD tx 21µM*.
For CCc1cccc(NC(=O)Cc2ccc(OC)c(OC)c2)c1 the results were KB-3-1 cytotox inconclusive, KB-V1 MDR tox 16µM*, HT1080NT lethal -10% and HT1080 IDH1KD tx -10%.
Screening O=C(COc1ccc(Cl)cc1Cl)N1CCCN(C(=O)COc2ccc(Cl)cc2Cl)CC1 returned KB-3-1 cytotox inconclusive, KB-V1 MDR tox 8.2µM*, HT1080NT lethal -27% and HT1080 IDH1KD tx inconclusive.
Screening Cc1ccc(CS(=O)(=O)c2ncc(Cl)c(C(=O)Nc3nnc(C(C)C)s3)n2)cc1 returned KB-3-1 cytotox inconclusive, KB-V1 MDR tox inconclusive, HT1080NT lethal 21µM* and HT1080 IDH1KD tx 9.2µM*.
CCN=c1scc(-c2ccc(F)cc2)n1/N=C/c1ccccn1 was read as KB-3-1 cytotox inactive, KB-V1 MDR tox inconclusive, HT1080NT lethal -2% and HT1080 IDH1KD tx inconclusive.
Screening CCCNC(=O)C1=CC(c2ccc3c(c2)OCO3)=NS(=O)(=O)N1C returned KB-3-1 cytotox inactive and KB-V1 MDR tox inactive.
Screening CC(C)NC1CCC(Nc2ccnc3cc(Cl)ccc23)CC1 (stereo not drawn) returned KB-3-1 cytotox inconclusive, KB-V1 MDR tox inactive, HT1080NT lethal -9% and HT1080 IDH1KD tx inconclusive.
For CCOC(=O)c1c(C)[nH]c(C)c1S(=O)(=O)N1CCCC(C(=O)N2CCN(c3cccc(C)c3C)CC2)C1 (stereo not drawn) the results were KB-3-1 cytotox inactive and KB-V1 MDR tox inactive.
`Cc1nc2ccccn2c1C(=O)N/N=C/c1ccccc1` gave KB-3-1 cytotox inactive, KB-V1 MDR tox inactive, HT1080NT lethal -1% and HT1080 IDH1KD tx -2%.

Screens deposited in PubChem BioAssay by National Center for Advancing Translational Sciences (NCATS).
